The nature of test [1]: antimalarial activity against Dd2 strain (AID 2302;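 active means growth inhibition above 50% at the single 2 µM test dose, taken to imply half-maximal potency below 2 µM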;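 further: 0% = DMSO untreated growth and 100% = chloroquine plus artemisinin killed control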). Conditions: P. falciparum Dd2 in RBCs, LDH growth readout, 72 h; at 2 µM; stronger effect = higher value.
The nature of test [2]: HepG2 cytotoxicity, primary screen, cytotoxicity control for P. falciparum antimalarial project, cell-based, ATP luminescence (AID 2303;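 active means inhibition above 50%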;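 further: 0% = DMSO wells and 100% = digitonin-killed cells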). Conditions: HepG2 viability, 24-48 h, at 10 µM, stronger effect = higher value.
Test [3] has as its target L-lactate dehydrogenase (Plasmodium falciparum (isolate CDC / Honduras)) (UniProt Q27743). As to the kind of experiment: PfLDH activity inhibition – cell lysate, 3D7 strain, counter-screen for P. falciparum growth inhibition project (AID 2304).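 Further: 0% = vehicle and 100% = reference inhibitor.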 Conditions: P. falciparum 3D7 crude extract, LDH APAD/NBT absorbance; at 2 µM; stronger effect = higher value. A general note: A counterscreen serves to expose hits that act by an unwanted route or on another target.

Test [4] can be described thus: inhibition of 3D7 malaria parasite growth – strain 3D7 (AID 2306).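 Further: 0% = DMSO wells and 100% = chloroquine plus artemisinin control wells.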 Conditions: P. falciparum 3D7 erythrocytic growth, LDH absorbance, 72 h; at 2 µM; stronger effect = higher value.
The target of test [5] is Calcium-dependent protein kinase 1 (Plasmodium falciparum (isolate 3D7)) (UniProt P62344). Nature of the test: PfCDPK1 kinase inhibitors, biochemical, TCAMS library (AID 1159585; cut-off not given, nearly all actives have IC50 up to about 0.98 µM;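 further: inhibitors leave more ATP so luminescence rises with inhibition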). Conditions: recombinant PfCDPK1, Kinase-Glo ATP depletion luminescence. A general note: In Kinase-Glo more light means more ATP remaining.
Chain of Calcium-dependent protein kinase 1 (Plasmodium falciparum (isolate 3D7)) (P62344 whole entry, looked up): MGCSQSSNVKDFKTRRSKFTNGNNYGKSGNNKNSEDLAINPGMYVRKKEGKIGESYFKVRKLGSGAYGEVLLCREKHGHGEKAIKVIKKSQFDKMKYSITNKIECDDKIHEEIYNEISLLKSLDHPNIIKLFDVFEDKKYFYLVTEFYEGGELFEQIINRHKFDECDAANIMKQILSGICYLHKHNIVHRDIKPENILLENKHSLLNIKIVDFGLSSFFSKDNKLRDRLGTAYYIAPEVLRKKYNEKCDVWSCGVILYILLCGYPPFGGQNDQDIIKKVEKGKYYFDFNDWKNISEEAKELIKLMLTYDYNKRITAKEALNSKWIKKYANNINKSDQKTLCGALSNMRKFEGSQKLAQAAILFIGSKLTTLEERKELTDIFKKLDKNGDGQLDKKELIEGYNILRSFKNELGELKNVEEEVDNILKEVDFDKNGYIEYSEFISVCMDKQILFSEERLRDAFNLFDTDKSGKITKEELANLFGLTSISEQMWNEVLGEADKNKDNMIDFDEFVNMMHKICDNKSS
For test [6], the target named is Plasmodium falciparum protein kinase 6 (PK6, PF3D7_1337100) (UniProt Q8IDW1). Nature of the test: PfPK6 kinase inhibitors, biochemical, TCAMS library (AID 1159586). Conditions: recombinant PfPK6, Kinase-Glo ATP depletion luminescence.
Chain of Plasmodium falciparum protein kinase 6 (PK6, PF3D7_1337100) (Q8IDW1 1-305): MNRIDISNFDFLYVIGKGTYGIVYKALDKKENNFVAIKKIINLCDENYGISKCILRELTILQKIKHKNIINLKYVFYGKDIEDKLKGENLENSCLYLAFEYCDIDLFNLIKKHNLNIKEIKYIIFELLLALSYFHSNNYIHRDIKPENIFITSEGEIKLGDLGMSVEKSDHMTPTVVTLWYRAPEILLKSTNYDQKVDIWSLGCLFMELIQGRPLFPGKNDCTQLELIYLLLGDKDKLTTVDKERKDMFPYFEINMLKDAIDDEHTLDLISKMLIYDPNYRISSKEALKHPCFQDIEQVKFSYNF
For test [7], the target named is Protein kinase 7 (PK7), Plasmodium falciparum 3D7 (PF3D7_0213400) (UniProt Q7YTF7). Nature of the test: inhibition of Plasmodium PK7 catalytic activity – biochemical, TCAMS antimalarial set, Kinase-Glo luminescence (AID 1159587). Conditions: recombinant PfPK7, Kinase-Glo ATP depletion luminescence.
Chain of Protein kinase 7 (PK7), Plasmodium falciparum 3D7 (PF3D7_0213400) (Q7YTF7 1-343): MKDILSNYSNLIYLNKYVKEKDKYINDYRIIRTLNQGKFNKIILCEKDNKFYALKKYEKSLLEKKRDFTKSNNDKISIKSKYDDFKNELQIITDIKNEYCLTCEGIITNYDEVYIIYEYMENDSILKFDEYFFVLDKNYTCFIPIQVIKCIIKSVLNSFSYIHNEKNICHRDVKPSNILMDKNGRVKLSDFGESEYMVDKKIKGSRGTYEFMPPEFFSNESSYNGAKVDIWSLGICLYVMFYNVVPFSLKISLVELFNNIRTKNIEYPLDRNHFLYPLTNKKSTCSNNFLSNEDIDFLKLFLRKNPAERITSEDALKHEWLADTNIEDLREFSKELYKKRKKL
The target in test [8] is Calcium-dependent protein kinase 4 (Plasmodium falciparum (isolate 3D7)) (UniProt Q8IBS5). Nature of the test: PfCDPK4 kinase inhibitors, biochemical, TCAMS library (AID 1159588; cut-off not given, nearly all actives have IC50 up to about 0.91 µM). Conditions: recombinant PfCDPK4, Kinase-Glo ATP depletion luminescence.
Chain of Calcium-dependent protein kinase 4 (Plasmodium falciparum (isolate 3D7)) (Q8IBS5 whole entry, looked up): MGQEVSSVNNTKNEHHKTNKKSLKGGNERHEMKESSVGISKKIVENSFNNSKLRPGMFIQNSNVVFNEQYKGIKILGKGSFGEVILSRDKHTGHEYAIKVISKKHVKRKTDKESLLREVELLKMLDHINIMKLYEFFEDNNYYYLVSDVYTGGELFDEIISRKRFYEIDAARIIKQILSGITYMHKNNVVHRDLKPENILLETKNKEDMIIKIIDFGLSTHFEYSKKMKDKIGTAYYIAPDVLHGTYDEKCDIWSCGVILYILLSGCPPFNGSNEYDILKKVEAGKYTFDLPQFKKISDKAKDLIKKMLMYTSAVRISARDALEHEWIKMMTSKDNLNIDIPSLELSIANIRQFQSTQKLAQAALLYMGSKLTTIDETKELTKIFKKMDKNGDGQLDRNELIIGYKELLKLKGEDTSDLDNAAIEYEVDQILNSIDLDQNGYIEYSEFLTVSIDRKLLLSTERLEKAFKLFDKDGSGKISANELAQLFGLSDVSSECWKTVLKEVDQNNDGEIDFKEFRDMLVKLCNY

SMILES strings stand for the structures. Unmarked numbers belong to inactive results. For part of these data: Entries with a potency or affinity are not part of this list. Activity calls are given as the source filed them. Unless noted, how the calls were made is not given here.

The values that follow come from PubChem BioAssay.

Chain of L-lactate dehydrogenase (Plasmodium falciparum (isolate CDC / Honduras)) (Q27743 whole entry, looked up): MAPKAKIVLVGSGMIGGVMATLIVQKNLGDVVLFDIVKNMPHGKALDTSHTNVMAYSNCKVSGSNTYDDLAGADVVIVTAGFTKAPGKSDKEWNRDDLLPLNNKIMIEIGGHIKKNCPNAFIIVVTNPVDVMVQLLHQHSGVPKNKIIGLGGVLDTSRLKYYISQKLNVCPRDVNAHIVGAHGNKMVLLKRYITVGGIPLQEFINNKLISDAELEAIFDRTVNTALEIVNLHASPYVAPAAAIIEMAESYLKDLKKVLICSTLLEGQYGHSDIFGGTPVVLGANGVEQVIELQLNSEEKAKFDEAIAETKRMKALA

Broadly, the inhibition is the relative decrease from the control value, in per cent. For the molecule `COc1cc(C(=O)NC2CCN(Cc3ccccc3)CC2)ccc1-c1nc2cc(Cl)c(C)cc2[nH]1`, the values for the growth inhibition in test [1] and in test [4] were 97% (active) and 99% (active), respectively. Besides, the values for the inhibition in test [2] and in test [3] were -3% and 0%, respectively. Further, the result in test [5], in test [6], in test [7] and in test [8] was inactive.

Consider `Cc1cc(N)c2cc(NC(=O)/C=C/c3ccccc3Cl)ccc2n1`, for which the results for the growth inhibition in test [1] and in test [4] were 98% (active) and 100% (active), respectively. In addition, the inhibition in test [2] is 81% (active); in test [3] it was -2%. The result in test [5], in test [6], in test [7] and in test [8] was inactive.

With `Cc1ccccc1OCCCN1CCN(CC(c2ccc(F)cc2)N2CCN(C(C)C)CC2)CC1` (stereo not given), the growth inhibition was 64% (active) in test [1] and 99% (active) in test [4]. The inhibition in test [2] was 20%; in test [3] it was 2%. The result in test [5], in test [6], in test [7] and in test [8] was inactive.

As to `Cc1ccc(C2CCN(CCCCNC(=O)c3ccc(-c4ccc(C#N)cc4)cc3)CC2)c(O)c1`, the growth inhibition in test [1] was 90% (active); in test [4], 100% (active). Moreover, the inhibition in test [2] is 45%; in test [3], -3%. The result in test [5], in test [6], in test [7] and in test [8] was inactive.

Take `Cc1cccc2[nH]c(-c3ccc(-c4cccc(CN5CCCC(N)C5)c4)s3)nc12` (stereo not given): the values for the growth inhibition in test [1] and in test [4] were 94% (active) and 100% (active), respectively. Besides, the inhibition in test [2] is 17%; in test [3], 4%. Besides, the result in test [5], in test [6], in test [7] and in test [8] was inactive.

Consider `Cc1ccc(-n2c(C)nc3c(Nc4ccc(-c5ccncc5)cc4)ncnc32)c(C)c1`, for which the growth inhibition in test [1] and in test [4] was 99% (active) throughout. Further, the inhibition was 38% in test [2] and -4% in test [3]. For the same molecule, the result in test [5], in test [6], in test [7] and in test [8] was inactive.

As to `O=C(Nc1ccc2c(c1)CCC2)c1ccc(N2CCN(c3ccncc3)CC2)cn1`, the growth inhibition in test [1] was 58% (active); in test [4] it was 99% (active). Also, the figures for the inhibition in test [2] and in test [3] were 56% (active) and 2%, respectively. Further, the result in test [5], in test [6], in test [7] and in test [8] was inactive.

`N#Cc1ccc(-c2ccc(C(=O)NC3CCN(CCN4CCC(c5cn(CCOC6CCCCO6)c6ccccc56)CC4)CC3)cc2)cc1` (stereo not given): the growth inhibition in test [1] was 86% (active); in test [4] it was 99% (active). The inhibition in test [2] is 48%; in test [3] it was 2%. Besides, the result in test [5], in test [6], in test [7] and in test [8] was inactive.

Consider `O=[N+]([O-])c1ccc(NC(=NCCOc2ccccc2)Nc2ccccc2Br)c(O)c1`, for which the growth inhibition was 70% (active) in test [1] and 88% (active) in test [4]. The inhibition in test [2] is 6%; in test [3], -9%. For the same molecule, the result in test [5], in test [6], in test [7] and in test [8] was inactive.

For `Cc1cc(N[C@@H](Cc2ccccc2)C(=O)NCCc2ccccc2)nc(NCCOc2ccccc2)n1`, the growth inhibition in test [1] is 14%; in test [4], 95% (active). Moreover, the inhibition in test [2] is 10%; in test [3] it was -3%. For the same molecule, the result in test [5], in test [6], in test [7] and in test [8] was inactive.

As to `CC(C)(C)c1ccc(CN2CCC(NC(=O)c3cc(-c4cccc(C(F)(F)F)c4)cs3)C2)cc1` (stereo not given), the values for the growth inhibition in test [1] and in test [4] were 85% (active) and 98% (active), respectively. The inhibition is 24% in test [2] and -1% in test [3]. Moreover, the result in test [5], in test [6], in test [7] and in test [8] was inactive.

On to `CN1CCN(CC(=O)Nc2cccc(-c3cccc(-c4nc5ccc(C(F)(F)F)cc5[nH]4)c3)c2)CC1`, for which the values for the growth inhibition in test [1] and in test [4] were 98% (active) and 101% (active), respectively. Also, the inhibition in test [2] was 26%; in test [3], 4%. Besides, the result in test [5], in test [6], in test [7] and in test [8] was inactive.

As for `Clc1cccc(CNc2nc(NCCc3cnc[nH]3)nc(NC3CCCCC3)n2)c1`, the growth inhibition is 0% in test [1] and 98% (active) in test [4]. Besides, the inhibition in test [2] is 17%; in test [3] it was 5%. Also, the result in test [5], in test [6], in test [7] and in test [8] was inactive.

Turning to `CN(C)C(=O)c1ccc(CN(Cc2cccc(OC(C)(C)C)c2)Cc2ccc3c(c2)OCCO3)cc1`, the growth inhibition in test [1] and in test [4] was 96% (active) throughout. For the same molecule, the inhibition is 0% in test [2] and -2% in test [3]. Also, the outcome in test [5], in test [6], in test [7] and in test [8] was inactive.

For `Cc1cc(N(C)C)nc(Nc2ccc(NC(=O)Nc3ccccc3)cc2)n1`, the results for the growth inhibition in test [1] and in test [4] were 100% (active) and 101% (active), respectively. Moreover, the results for the inhibition in test [2] and in test [3] were 10% and -2%, respectively. Moreover, the result in test [5], in test [6], in test [7] and in test [8] was inactive.

With `CC1(C)N=C(N)N=C(N)N1OCCCCOc1ccc(Cl)cc1C1CCCCC1`, the growth inhibition in test [1] is 97% (active); in test [4] it was 93% (active). The results for the inhibition in test [2] and in test [3] were 56% (active) and 2%, respectively. The outcome in test [5], in test [6], in test [7] and in test [8] was inactive.

Take `Fc1cc(Cl)ccc1Nc1ccnc2cc(-c3ccc(CN4CCSCC4)o3)ccc12`: the growth inhibition in test [1] is 99% (active); in test [4] it was 100% (active). Besides, the inhibition in test [2] is 17%; in test [3], 0%. Also, the result in test [5], in test [6], in test [7] and in test [8] was inactive.

Take `CNC(=O)c1cnc(Nc2ccc3[nH]c(=O)[nH]c3c2)nc1Nc1cccc(OC(C)C)c1`: the results for the growth inhibition in test [1] and in test [4] were 94% (active) and 89% (active), respectively. Moreover, the inhibition was 18% in test [2] and -8% in test [3]. Moreover, the outcome in test [5], in test [6], in test [7] and in test [8] was inactive.

In the case of `Cc1ccc2[nH]c3c(NCCCN(C)C)ncnc3c2c1`, the values for the growth inhibition in test [1] and in test [4] were -2% and 99% (active), respectively. The inhibition was 1% in test [2] and -4% in test [3]. In addition, the result in test [5], in test [6], in test [7] and in test [8] was inactive.

As for `Cc1cc(NCCc2ccccc2)nc(/N=C(\N)Nc2cccc(F)c2)n1`, the growth inhibition was -1% in test [1] and 91% (active) in test [4]. Moreover, the results for the inhibition in test [2] and in test [3] were -6% and -2%, respectively. Besides, the result in test [5], in test [6], in test [7] and in test [8] was inactive.

Turning to `Clc1ccc(Nc2nc(Nc3ccc(Cl)c(Cl)c3)nc(Sc3nc4ccccc4[nH]3)n2)cc1Cl`, the growth inhibition is 100% (active) in test [1] and 99% (active) in test [4]. Also, the inhibition in test [2] is 10%; in test [3], 1%. The result in test [5], in test [6], in test [7] and in test [8] was inactive.

Regarding `CCCNCc1ccc(-c2ccc(CN(CCOC)C(=O)c3cscn3)cc2)nc1`, the figures for the growth inhibition in test [1] and in test [4] were 16% and 99% (active), respectively. For the same molecule, the values for the inhibition in test [2] and in test [3] were 13% and 2%, respectively. Also, the outcome in test [5], in test [6], in test [7] and in test [8] was inactive.

For the molecule `O=C(Nc1cccc(CN2CCCN(Cc3ccc(O)cc3)CC2)c1)c1ccc(Cl)c(Cl)c1`, the growth inhibition is 81% (active) in test [1] and 103% (active) in test [4]. Further, the inhibition in test [2] was 22%; in test [3], -1%. Further, the outcome in test [5], in test [6], in test [7] and in test [8] was inactive.

As for `O=C(NCCN1CCCC1)c1cc(-c2ccc(Cl)c(O)c2)c(-c2ccncc2)o1`, the growth inhibition is -5% in test [1] and 92% (active) in test [4]. The figures for the inhibition in test [2] and in test [3] were -23% and 0%, respectively. Further, the result in test [5], in test [6], in test [7] and in test [8] was inactive.

Consider `Cc1ccc(C)c2c1[nH]c1ccc(C3=NCCN3)cc12`, for which the growth inhibition is -6% in test [1] and 100% (active) in test [4]. For the same molecule, the inhibition in test [2] is 29%; in test [3], -3%. The outcome in test [5], in test [6], in test [7] and in test [8] was inactive.

Take `Cc1cccc2[nH]c(-c3ccc(-c4cccc(CN5CCCC5CN)c4)cc3)nc12` (stereo not given): the growth inhibition in test [1] was 32%; in test [4], 91% (active). The inhibition was 7% in test [2] and 3% in test [3]. The result in test [5], in test [6], in test [7] and in test [8] was inactive.

For `CCN(CCO)CCc1cccc(Nc2nccc(-c3c(-c4ccc(NC(=O)C(C)(C)C)cc4)nn4ccccc34)n2)c1`, the growth inhibition was 96% (active) in test [1] and 101% (active) in test [4]. Also, the inhibition in test [2] was 62% (active); in test [3], 4%. Moreover, the result in test [5], in test [6], in test [7] and in test [8] was inactive.

Regarding `CC(Cc1ccc(OCCN2CCN(c3cccc(Cl)c3)CC2)cc1)NCC(O)c1cccc(C(F)(F)F)c1` (stereo not given), the growth inhibition in test [1] is 98% (active); in test [4], 99% (active). Besides, the inhibition is 100% (active) in test [2] and -1% in test [3]. For the same molecule, the result in test [5], in test [6], in test [7] and in test [8] was inactive.

In the case of `O=C(NC1CC1)c1ccc(N2CCN(Cc3ccc(Cl)cc3)CC2)nc1`, the growth inhibition in test [1] is 81% (active); in test [4] it was 84% (active). Also, the inhibition was 16% in test [2] and 3% in test [3]. Further, the outcome in test [5], in test [6], in test [7] and in test [8] was inactive.

Take `O=C(COc1ccccc1)Nn1cnc2ccccc21`: the growth inhibition was -3% in test [1] and 91% (active) in test [4]. The figures for the inhibition in test [2] and in test [3] were 2% and 3%, respectively. Further, the outcome in test [5], in test [6], in test [7] and in test [8] was inactive.
